Results on nine compounds are retold here after PubChem BioAssay.

Results with a measured potency or affinity are listed apart. Active and inactive are the calls of the source. How the calls were made is not given here.

One test can be described thus: IOSE-T80 ovarian epithelial cell cytotoxicity, dose response, cytotoxicity control for PAX8 inhibitor project, plate reader, dry powder samples (AID 743045).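 Further: more negative values mean more cell killing.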 The following applies: IOSE-T80 ovarian epithelial cells; series mostly up to 35 µM.
Regarding `COc1ccc(NC(=O)Nc2ccc3c(c2)C(=O)N([C@H](C)CO)C[C@H](C)[C@H](CN(C)Cc2ccc(C(F)(F)F)cc2)OCCCC[C@H](C)O3)cc1`, the outcome was inactive. On the same count and under the same terms, to `C[C@@H]1CCCCO[C@H](CN(C)Cc2ccc(Cl)c(Cl)c2)[C@@H](C)CN([C@@H](C)CO)C(=O)c2cc(NS(=O)(=O)c3ccccc3)ccc2O1` belongs “inactive”.

`C[C@@H]1CN([C@@H](C)CO)C(=O)Cc2cc(NC(=O)Cc3ccccc3)ccc2O[C@H]1CN(C)Cc1ccc(-c2ccccc2)cc1`: the compound was classed as inactive. `COc1ccc(NC(=O)N2CCCCN3[C@H](C2)[C@@H](c2ccc(C#Cc4ccccc4)cc2)[C@@H]3CO)cc1`: the compound was called inactive.

A further test can be described thus: A2780 ovarian cancer cell cytotoxicity, dose response, cytotoxicity control, plate reader, dry powder samples (AID 743046). The following applies: series mostly up to 35 µM.
With `COc1ccc(S(=O)(=O)Nc2ccc3c(c2)C(=O)N([C@@H](C)CO)C[C@@H](C)[C@H](CN(C)Cc2ccc(C(F)(F)F)cc2)OCCCC[C@H](C)O3)cc1`, the compound was called inactive.

As to `COc1ccc(S(=O)(=O)N(C)C[C@@H]2OCCCC[C@H](C)Oc3ccc(NS(=O)(=O)c4ccc(Cl)cc4)cc3C(=O)N([C@H](C)CO)C[C@@H]2C)cc1`, the compound was called inactive. The same measure, in the same setting: as for `C[C@@H]1CCCCO[C@@H](CN(C)S(=O)(=O)c2ccccc2)[C@H](C)CN([C@H](C)CO)C(=O)c2cc(NC(=O)Nc3ccc(C(F)(F)F)cc3)ccc2O1`, the entry is “inactive”. The same measure, in the same setting: to `C[C@@H]1CN([C@H](C)CO)C(=O)c2cc(NS(=O)(=O)c3ccccc3)ccc2O[C@@H](C)CCCCO[C@H]1CN(C)Cc1ccc(C(F)(F)F)cc1` belongs “inactive”. On to `C[C@H](CO)N1C[C@H](C)[C@@H](CN(C)Cc2ccc(C(F)(F)F)cc2)Oc2ccc(NS(=O)(=O)c3ccc(Cl)cc3)cc2CC1=O`, for which the compound was called inactive.
